{"source": "PubChem BioAssay (NCATS)", "key": {"[1]": {"experiment": "S16 Schwann cell PMP22 intronic element beta-lactamase assay (AID 624044; calls by dose curve; also: nearly all actives have a fitted effect of over 15% in size)", "outline": "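Beta-lactamase reporter under a PMP22 intronic regulatory element in stable S16 rat Schwann cells; 24 h compound exposure. 460 nm blue signal normalized between DMSO (0%) and potassium clavulanate, with 535 nm FRET tracking viability; curves classed by r2 and response.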"}, "[2]": {"system": "7G8", "experiment": "qHTS profiling for inhibitors of Plasmodium falciparum proliferation (AID 504749); also: nearly all actives have a fitted effect of over 60% in size; also: potency is read from the fitted curve at half-maximal effect", "conditions": "P. falciparum in erythrocytes, SYBR Green DNA, 72 h; series mostly up to 12.8 µM", "outline": "(§1)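 In a 72 h erythrocytic culture (37 C, humidified, 5% CO2) at 2.5% hematocrit and 0.3% starting parasitemia, compounds were tested; SYBR Green I in detergent lysis buffer stained parasite DNA overnight.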"}, "[3]": {"system": "GB4", "experiment": "qHTS profiling for inhibitors of Plasmodium falciparum proliferation (AID 504749)", "conditions": "P. falciparum in erythrocytes, SYBR Green DNA, 72 h; series mostly up to 12.8 µM", "outline": "as §1"}, "[4]": {"system": "P94_40", "experiment": "qHTS profiling for inhibitors of Plasmodium falciparum proliferation (AID 504749)", "conditions": "P. falciparum in erythrocytes, SYBR Green DNA, 72 h; series mostly up to 12.8 µM", "outline": "as §1"}, "[5]": {"system": "TAB109", "experiment": "qHTS profiling for inhibitors of Plasmodium falciparum proliferation (AID 504749)", "conditions": "P. falciparum in erythrocytes, SYBR Green DNA, 72 h; series mostly up to 12.8 µM", "outline": "as §1"}, "[6]": {"system": "ATS95", "experiment": "qHTS profiling for inhibitors of Plasmodium falciparum proliferation (AID 504749)", "conditions": "P. falciparum in erythrocytes, SYBR Green DNA, 72 h; series mostly up to 12.8 µM", "outline": "as §1"}, "[7]": {"system": "CP260", "experiment": "qHTS profiling for inhibitors of Plasmodium falciparum proliferation (AID 504749)", "conditions": "P. falciparum in erythrocytes, SYBR Green DNA, 72 h; series mostly up to 12.8 µM", "outline": "as §1"}, "[8]": {"system": "DFO2036", "experiment": "qHTS profiling for inhibitors of Plasmodium falciparum proliferation (AID 504749)", "conditions": "P. falciparum in erythrocytes, SYBR Green DNA, 72 h; series mostly up to 12.8 µM", "outline": "as §1"}, "[9]": {"target": "Cytochrome P450 3A4 (Homo sapiens) (UniProt P08684)", "sequence (P08684 whole entry, looked up)": "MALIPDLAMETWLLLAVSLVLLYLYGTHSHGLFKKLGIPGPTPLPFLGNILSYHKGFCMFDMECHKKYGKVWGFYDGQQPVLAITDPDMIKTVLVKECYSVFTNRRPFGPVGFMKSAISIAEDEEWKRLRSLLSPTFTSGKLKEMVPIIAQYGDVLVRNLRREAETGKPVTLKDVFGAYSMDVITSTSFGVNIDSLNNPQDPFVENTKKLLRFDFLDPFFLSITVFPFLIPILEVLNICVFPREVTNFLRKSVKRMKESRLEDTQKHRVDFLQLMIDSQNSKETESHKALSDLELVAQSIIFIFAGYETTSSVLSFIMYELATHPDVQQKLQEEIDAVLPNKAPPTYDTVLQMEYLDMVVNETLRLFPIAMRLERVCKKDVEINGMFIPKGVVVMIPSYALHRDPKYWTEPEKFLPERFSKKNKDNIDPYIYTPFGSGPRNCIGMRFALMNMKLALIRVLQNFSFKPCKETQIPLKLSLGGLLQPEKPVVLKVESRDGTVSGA", "experiment": "qHTS Assay for Inhibitors and Substrates of Cytochrome P450 3A4 (AID 884)", "outline": "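Luminescent readout of luciferin produced by CYP3A4 (20 nM) dealkylation of Luciferin-PPXE, 25 uM (its KM). NADPH-driven reaction ran 60 min at RT after 10 min compound preincubation; data scaled to 57 uM ketoconazole as 100% inhibition.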"}, "[10]": {"target": "Cytochrome P450 1A2 (Homo sapiens) (UniProt P05177)", "sequence (P05177 whole entry, looked up)": "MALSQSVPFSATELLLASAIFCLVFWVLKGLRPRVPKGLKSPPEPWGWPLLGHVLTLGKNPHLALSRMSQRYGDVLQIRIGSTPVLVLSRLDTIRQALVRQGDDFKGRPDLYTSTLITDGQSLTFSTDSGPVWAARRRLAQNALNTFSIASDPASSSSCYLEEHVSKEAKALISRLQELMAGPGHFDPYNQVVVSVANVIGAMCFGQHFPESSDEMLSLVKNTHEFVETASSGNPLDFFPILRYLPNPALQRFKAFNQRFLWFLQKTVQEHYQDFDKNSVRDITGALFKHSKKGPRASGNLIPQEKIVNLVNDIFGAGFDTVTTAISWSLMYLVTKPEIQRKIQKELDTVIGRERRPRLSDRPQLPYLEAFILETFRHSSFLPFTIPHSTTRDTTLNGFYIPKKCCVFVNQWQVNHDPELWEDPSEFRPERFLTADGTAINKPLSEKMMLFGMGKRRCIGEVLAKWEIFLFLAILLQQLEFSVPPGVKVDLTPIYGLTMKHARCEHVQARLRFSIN", "experiment": "p450-cyp1a2 (AID 410; calls by dose curve)", "outline": "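Read-out is luminescence from luciferin produced by CYP1A2 demethylation of Luciferin-ME (100uM, at Km). Detection reagent stopped the 60 min NADPH-dependent reaction; signals were normalized to 57 uM furafylline.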"}, "[11]": {"target": "Cytochrome P450 3A4 (Homo sapiens) (UniProt P08684)", "experiment": "qHTS Assay for Activators of Cytochrome P450 3A4 (AID 885)", "outline": "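Human CYP3A4 dealkylates Luciferin-PPXE to luciferin, which luciferase detection converts to light. Substrate was at its KM (25uM), buffer 200mM KPO4, reaction 60 min at RT.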"}, "[12]": {"target": "Cytochrome P450 2D6 (Homo sapiens) (UniProt P10635)", "sequence (P10635 whole entry, looked up)": "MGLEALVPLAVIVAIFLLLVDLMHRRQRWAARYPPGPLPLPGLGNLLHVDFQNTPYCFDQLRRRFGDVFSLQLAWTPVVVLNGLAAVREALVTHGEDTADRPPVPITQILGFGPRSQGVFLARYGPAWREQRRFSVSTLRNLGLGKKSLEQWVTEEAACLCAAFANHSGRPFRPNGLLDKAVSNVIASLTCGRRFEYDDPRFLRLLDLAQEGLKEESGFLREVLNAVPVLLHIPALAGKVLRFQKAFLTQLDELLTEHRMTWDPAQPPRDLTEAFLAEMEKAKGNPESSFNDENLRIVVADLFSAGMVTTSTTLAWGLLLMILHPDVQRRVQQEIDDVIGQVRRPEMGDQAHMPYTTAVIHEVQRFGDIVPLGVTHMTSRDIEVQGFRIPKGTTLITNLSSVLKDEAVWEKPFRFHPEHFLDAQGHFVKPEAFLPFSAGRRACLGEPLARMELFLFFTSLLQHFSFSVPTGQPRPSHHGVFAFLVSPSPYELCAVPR", "experiment": "qHTS Assay for Inhibitors and Substrates of Cytochrome P450 2D6 (AID 891)", "outline": "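Luminescent read-out of luciferin formed by 5 nM human CYP2D6 demethylating 30 uM Luciferin-ME EGE (Km level) over 60 min at room temperature after NADPH regeneration addition. Data normalized to full inhibition by 1.43 uM quinidine.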"}, "[13]": {"target": "Cytochrome P450 2C9 (Homo sapiens) (UniProt P11712)", "sequence (P11712 whole entry, looked up)": "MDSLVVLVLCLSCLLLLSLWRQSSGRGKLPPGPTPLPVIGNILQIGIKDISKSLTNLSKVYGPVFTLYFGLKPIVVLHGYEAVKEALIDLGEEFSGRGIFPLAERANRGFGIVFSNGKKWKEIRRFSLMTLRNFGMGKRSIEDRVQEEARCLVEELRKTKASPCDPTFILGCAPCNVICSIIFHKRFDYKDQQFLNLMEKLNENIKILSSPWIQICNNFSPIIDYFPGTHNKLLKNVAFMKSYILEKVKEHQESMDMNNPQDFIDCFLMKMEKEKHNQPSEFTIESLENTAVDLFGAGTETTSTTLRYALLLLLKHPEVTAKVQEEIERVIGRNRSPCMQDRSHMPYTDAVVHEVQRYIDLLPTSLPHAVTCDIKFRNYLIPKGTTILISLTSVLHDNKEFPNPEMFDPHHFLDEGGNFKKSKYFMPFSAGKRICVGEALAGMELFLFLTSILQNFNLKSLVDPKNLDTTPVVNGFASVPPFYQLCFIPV", "experiment": "qHTS Assay for Inhibitors and Substrates of Cytochrome P450 2C9 (AID 883)", "outline": "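Inhibition of CYP2C9 is scored as loss of luminescence, with 57uM sulphaphenazole defining 100% inhibition. Substrate Luciferin-H is used at 100uM, equal to its KM; enzyme at 10nM in 25mM KPO4, 60 min at 37C with NADPH regeneration.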"}, "[14]": {"target": "Cytochrome P450 2C19 (Homo sapiens) (UniProt P33261)", "sequence (P33261 whole entry, looked up)": "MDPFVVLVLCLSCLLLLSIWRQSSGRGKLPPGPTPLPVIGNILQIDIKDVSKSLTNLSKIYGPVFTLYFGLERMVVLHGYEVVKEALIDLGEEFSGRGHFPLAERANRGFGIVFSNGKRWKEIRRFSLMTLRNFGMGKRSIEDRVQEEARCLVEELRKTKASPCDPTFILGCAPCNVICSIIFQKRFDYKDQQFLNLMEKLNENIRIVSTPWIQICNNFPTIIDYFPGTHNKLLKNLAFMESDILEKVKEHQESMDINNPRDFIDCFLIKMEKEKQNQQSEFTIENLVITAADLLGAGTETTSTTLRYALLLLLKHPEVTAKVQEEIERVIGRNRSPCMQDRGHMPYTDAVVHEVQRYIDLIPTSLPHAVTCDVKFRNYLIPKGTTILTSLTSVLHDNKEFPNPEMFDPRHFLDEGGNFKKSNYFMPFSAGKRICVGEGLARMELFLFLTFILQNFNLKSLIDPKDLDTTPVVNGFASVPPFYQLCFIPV", "experiment": "qHTS Assay for Inhibitors and Substrates of Cytochrome P450 2C19 (AID 899)", "outline": "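5nM enzyme + 10uM Luciferin-H EGE (=KM), 50mM KPO4; cpd pin-transferred, 10 min 37C; NADPH regen, 60 min 37C; stopped w/ luciferin detection reagent, 20 min; luminescence. Normalized to 57uM ketoconazole (AC100).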"}}, "note": "Records with an inconclusive call do not appear. The source made the active and inactive calls. Unless noted, calls follow the shape of the dose curve; as a rule, active = well fitted curve in the direction sought with a large enough effect; inconclusive = small, poorly fitted or top-dose-only effect, or another doubt; inactive = no such curve, though single readings can be large; an effect the other way counts as inactive or inconclusive."}
{"smiles": "C[C@@H](CNC1CCCCC1)OC(=O)c1ccccc1", "values": [{"measurement": "Potency", "setting": "[1]", "result": "inactive"}, {"measurement": "Potency", "setting": "[2]", "result": "0.891 µM (active)"}, {"measurement": "Potency", "setting": "[3]", "result": "4.55 µM (active)"}, {"measurement": "Potency", "setting": "[4]", "result": "3.55 µM (active)"}, {"measurement": "Potency", "setting": "[5]", "result": "3.55 µM (active)"}]}
{"smiles": "CCN1CCC[C@@H](OC(=O)C(c2ccccc2)c2ccccc2)C1", "values": [{"measurement": "Potency", "setting": "[1]", "result": "inactive"}, {"measurement": "Potency", "setting": "[6]", "result": "inactive"}, {"measurement": "Potency", "setting": "[7]", "result": "inactive"}, {"measurement": "Potency", "setting": "[8]", "result": "inactive"}]}
{"smiles": "CC(=O)OCC(=O)[C@@]1(OC(C)=O)[C@H](C)C[C@H]2[C@@H]3C[C@H](F)C4=CC(=O)C=C[C@@]4(C)[C@]3(F)[C@H](O)C[C@@]21C", "values": [{"measurement": "Potency", "setting": "[9]", "result": "inactive"}]}
{"smiles": "CCN(CC)CCOC(=O)[C@@H](c1ccccc1)C1CCCCC1", "values": [{"measurement": "Potency", "setting": "[10]", "result": "1.26 µM (active)"}, {"measurement": "Potency", "setting": "[11]", "result": "inactive"}, {"measurement": "Potency", "setting": "[12]", "result": "0.631 µM (active)"}]}
{"smiles": "O=c1cc(-c2cccc(O)c2)oc2cc(O)ccc12", "values": [{"measurement": "Potency", "setting": "[10]", "result": "5.01 µM (active)"}, {"measurement": "Potency", "setting": "[13]", "result": "25.1 µM (active)"}, {"measurement": "Potency", "setting": "[9]", "result": "12.6 µM (active)"}, {"measurement": "Potency", "setting": "[11]", "result": "inactive"}, {"measurement": "Potency", "setting": "[12]", "result": "inactive"}, {"measurement": "Potency", "setting": "[14]", "result": "inactive"}]}
{"smiles": "CCOC(=O)Oc1c(OC)cc(C(=O)O[C@H]2C[C@H]3CN4CCc5c([nH]c6cc(OC)ccc56)[C@@H]4C[C@H]3[C@@H](C(=O)OC)[C@@H]2OC)cc1OC", "values": [{"measurement": "Potency", "setting": "[10]", "result": "inactive"}, {"measurement": "Potency", "setting": "[1]", "result": "inactive"}, {"measurement": "Potency", "setting": "[2]", "result": "2.51 µM (active)"}, {"measurement": "Potency", "setting": "[7]", "result": "2.51 µM (active)"}, {"measurement": "Potency", "setting": "[3]", "result": "6.42 µM (active)"}, {"measurement": "Potency", "setting": "[5]", "result": "3.55 µM (active)"}]}
